Screens (PubChem BioAssay)
An excerpt weighted towards active compounds, which were near 3.5% of everything screened.
Anthrax LF inh2 – inhibitors of Bacillus anthracis lethal factor protease; P15917; multiplex microsphere protease cleavage assay, LF; inhibition, % at 10 µM; actives 0.12% (n = 360,000); AID 588501
BoNT A protease – BoNT A light chain protease inhibition; actives 0.17% (n = 360,000); multiplex microsphere protease substrate cleavage, flow cytometry; inhibition, % at 10 µM
BJeLR viability – BJeLR cell viability loss; BJeLR (HRASV12) viability, CellTiter-Glo ATP luminescence, 48 h; inhibition, % (concentration not given with the values); actives 0.17% (n = 300,000); AID 1554; in the data active means inhibition above about 50%; inconclusive means no clear call, values can overlap the other calls
Bead autofluor – flagged as autofluorescent in microsphere protease counterscreen. compound autofluorescence counterscreen, microsphere flow cytometry; active compounds read high. fluorescence intensity (concentration not given with the values). actives 3.1% (n = 360,000). AID 624483; in the data active means fluorescence intensity above about 16000; inconclusive means no clear call, values can overlap the other calls
BoNT F protease – BoNT F light chain protease inhibition; actives 0.22% (n = 360,000); Multiplex microsphere protease cleavage assay, flow cytometry; inhibition, % at 10 µM; in the data active means inhibition above about 35%, passing the limit was not always enough; inconclusive means no clear call, values can overlap the other calls
Large screens that a line does not name were inactive. Unless noted, no stated cut-off is given here; in the data, active means inhibition above about 30%; inconclusive means no clear call, values can overlap the other calls; inactive means below that.

Cc1c(Cl)cccc1NC(=O)Cn1cccc1	Bead autofluor 23242
Cc1cccc(CSc2nnnn2-c2ccccc2)c1	none
Cc1nn(-c2ccccc2)c(NC(=O)c2cccs2)c(-c2ccccc2Cl)c1=O	none
COC(=O)c1ccccc1NC(=O)N1c2ccccc2CC1C (stereo not drawn)	BoNT A protease inconclusive, Bead autofluor 20425
FC(F)(F)c1cc(C(F)(F)F)n2nc(-c3sccc3-n3cccc3)cc2n1	Bead autofluor 22337
Cc1nn(CC(=O)NNC(=S)Nc2ccccc2)c(C)c1[N+](=O)[O-]	Bead autofluor 21125
OC(c1cc(-c2ccc(Cl)cc2)nc2ccccc12)C1CCCCN1 (stereo not drawn)	BJeLR viability 125.7
Fc1cccc(NC(=S)NCc2ccccn2)c1	none
Cc1ccc(C)c(NC(=O)CSc2nnc([C@@H](N)Cc3ccccc3)o2)c1	Bead autofluor 24097
CCCc1cc(=O)[nH]c2nnc(SCC(=O)Nc3ccc4c(c3)OCCO4)n12	none
NC(=O)c1c(NC(=O)C2CCCO2)sc2c1CCCC2 (stereo not drawn)	none
CCOC(=O)COc1ccc2c(c1)C(=O)CC(C)(C)O2	Bead autofluor 21356
O=C1COc2ccc(S(=O)(=O)N3CCN(c4ccccc4F)CC3)cc2N1	none
COc1cccc(Cl)c1NC(=O)N1CCc2c([nH]c3ccccc23)C1C(F)(F)F (stereo not drawn)	none
COc1ccc2nc(Nc3nc(CSc4ccc(C)cc4)cc(=O)[nH]3)nc(C)c2c1	none
O=C1C(c2ccc(F)cc2)N(Cc2ccc3c(c2)OCO3)C(=O)CN1C1CCCC1 (stereo not drawn)	Bead autofluor 25677
O=C(NCCCNc1ccc([N+](=O)[O-])cc1)C(F)(F)F	none
O=C(NCc1cccs1)C(=O)NCC1OCCCN1S(=O)(=O)c1cc(F)ccc1F (stereo not drawn)	none
O=C(NN=C1C2CC3CC(C2)CC1C3)c1cccc(S(=O)(=O)N2CCOCC2)c1	none
Cc1nc(NC(=O)CCN2C(=O)C3CC=CCC3C2=O)sc1C (stereo not drawn)	none
CCCNC(=O)c1cc(OC)c(OC)cc1[N+](=O)[O-]	BoNT A protease inconclusive, Bead autofluor 24245
Cc1cccc(C)c1NS(=O)(=O)c1ccc(-c2cnc(C3CC3)o2)cc1	BJeLR viability 60
Cc1ccc(-n2c3c(c(=O)[nH]c2=O)C(C(F)(F)F)(C(F)(F)F)NC(=O)N3)cc1	Bead autofluor 16132
COc1ccc([C@@H]2CC=C(C(=O)O)[C@H](c3ccc(F)cc3)N2S(=O)(=O)c2ccc(Cl)cc2)cc1	none (no result: BJeLR viability)
CCn1nnc(NC(=O)CSc2ccc(Cl)cc2)n1	Bead autofluor 24449
COc1ccc(C(=O)c2cc([N+](=O)[O-])ccc2N2CCOCC2)cc1	BJeLR viability 59
O=C(O)C1C2C=CC(O2)C1C(=O)Nc1ccc(S(=O)(=O)Nc2ccccc2)cc1 (stereo not drawn)	Bead autofluor 21995 (no result: BJeLR viability)
Cc1noc(C)c1C(=O)OCC(=O)c1cc(C)n(Cc2ccccc2Cl)c1C	Bead autofluor 22970
CCOC(=O)N1CCN(C(=O)CSCc2nc(-c3ccccc3C)oc2C)CC1	Bead autofluor 16597
CCOc1ccc(C(=O)N(CN2CCCC2=O)c2ccccc2)cc1	BoNT A protease inconclusive, Bead autofluor 19439
Cn1nc(C(F)(F)F)c(C(=O)Nc2ccc(F)cc2F)c1Sc1ccc(C(F)(F)F)cc1	Bead autofluor 22356
CCN1C=CC(=C2C(=O)c3ccccc3C2=O)C=C1	Bead autofluor 17505
CNc1ncnc2c1ncn2[C@H]1CN(Cc2ccncc2)C[C@@H](CO)O1	none (no result: BJeLR viability)
O=C(NCCc1ccccc1F)c1cccc2cccnc12	none
O=C(CSc1nnc2n(C3CCCCC3)c(=O)c3ccccc3n12)OC1CCCCC1	Bead autofluor 19972
CC(=O)c1cc2c(cc1NC(=O)Cc1c(C)noc1C)OCO2	none (no result: BJeLR viability)
Cc1cc(OC(=O)c2c(Cl)cc(Cl)cc2Cl)nc(C)n1	Bead autofluor 16417
O=C(O)C1C2C=CC(O2)C1C(=O)Nc1ccc(S(=O)(=O)N2CCc3ccccc32)cc1 (stereo not drawn)	none
Cc1cc(C)cc(N(C(C)C(=O)NCCC2=CCCCC2)S(C)(=O)=O)c1 (stereo not drawn)	Bead autofluor 23149
COc1cc(C(=O)Nc2ccc(N3CCCS3(=O)=O)cc2)c([N+](=O)[O-])cc1OC	Bead autofluor 18232
Cc1ccc(S(=O)(=O)N2CCC(C(=O)OC(C)C(=O)NCc3ccc4c(c3)OCO4)CC2)cc1 (stereo not drawn)	BoNT A protease inconclusive, Bead autofluor 23314
CC(C)CC(=O)NC(=S)Nc1cc(C(F)(F)F)ccc1N1CCOCC1	none
CC1=Nc2ccccc2/C1=C\c1nc(-c2ccc(C(F)(F)F)cc2)oc1O	Bead autofluor 17953
CC(=O)Nc1ccc(Cl)c(-c2nc3ncccc3o2)c1	none
COc1ccc(S(=O)(=O)N2CCCCC2c2cc(C(=O)NCc3ccccc3)no2)cc1 (stereo not drawn)	none (no result: BJeLR viability)
CC1=C(C(=O)NCc2ccccc2)C(c2ccccc2OCC(N)=O)NC(=O)N1 (stereo not drawn)	none
C=CCNc1ncnc2c1ncn2[C@H]1CN(Cc2ccccc2)C[C@@H](COC(C)=O)O1	none (no result: BJeLR viability)
CCc1nc(-c2cc3ccc(C)cc3[nH]c2=O)no1	none
CCCC(C(=O)NCCc1ccc(S(N)(=O)=O)cc1)c1ccccc1 (stereo not drawn)	none
Cc1cc(C)c(OCCNCc2ccccc2)c(C)c1	none
COC(=O)C1=C(NC(=O)c2cccc(OC)c2)CCS1	Bead autofluor 22750
CC1CC(C)CN(CC(C)(C)NS(=O)(=O)c2ccccc2)C1 (stereo not drawn)	none
Cc1cc(Cl)c(S(=O)(=O)NC(C(=O)O)C(C)C)cc1OCC(=O)NC1CCCCC1 (stereo not drawn)	BoNT A protease inconclusive, Bead autofluor 20262
CCC(C)n1c(-c2cccc(S(=O)(=O)N3CCOCC3)c2)n[nH]c1=S (stereo not drawn)	none (no result: BJeLR viability)
Cc1ccc(/C=N/n2c(C)n[nH]c2=S)o1	Bead autofluor 22498
COCCNC(=O)c1ccc2c(=O)n(Cc3ccco3)c(SCC(=O)NC3CCCC3)nc2c1	Bead autofluor 21828
O=C(O)c1cc([N+](=O)[O-])ccc1N1CCCCC1	none
O=C(Nc1c(F)c(F)c(F)c(F)c1F)c1ccc(Br)o1	none (no result: BJeLR viability)
Cc1ccc(NC(=S)NNC(=O)Cn2nc(C(F)F)cc2C(F)F)cc1	none
Nc1nc2ccccc2n1/N=C/c1cccnc1	none
NS(=O)(=O)c1ccc(CNC(=O)/C=C/c2cccc([N+](=O)[O-])c2)cc1	Bead autofluor 19057
Cc1noc(NS(=O)(=O)c2ccc(NC(=O)CSc3nc4c(cc3C#N)CCCCC4)cc2)c1C	Bead autofluor 24886
CC(C)(C)c1ccc(C(=O)Nn2c(CCC(=O)O)ccc2-c2cccs2)cc1	Bead autofluor 17160
CCCC(=O)N1CCC1(C)C(=O)Nc1ccc2c(c1)OCCO2 (stereo not drawn)	none (no result: BJeLR viability)
COc1ccccc1NC(=O)C(C)Sc1nccn1C (stereo not drawn)	none (no result: BJeLR viability)
CCOc1ccc(NC(=O)COC(=O)Cn2cnnn2)cc1OCC	Bead autofluor 23264
FC(F)(F)c1cccc(CN2CCN(c3ncccn3)CC2)c1	none
Cc1onc(-c2ccccc2)c1-c1n[nH]c(=S)n1-c1ccc(C(=O)O)cc1	none
